# Reference: PubChem BioAssay
# Calls of active or inactive are those of the source. Unless noted, how the calls were made is not given here.
# Assays:
# [1] = tested on: Wnt5a (protein binding on small-molecule microarray); test: Wnt5a binders on small-molecule microarray, primary screen, biophysical, 635/667 nm fluorescence (AID 1142); details: 635 nm fluorescence, higher = more signal;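 further: fluorescence read at 667 nm with signal to noise per printed feature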
# [2] = cell viability in Huh7 cells, primary screen, cytotoxicity control for HCV replication inhibitor project, CellTiter-Glo luminescence, basal, 48 h (AID 1143); details: Huh7 HCV replicon, higher = more signal, called active from +8 up or from −8 down;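 further: Huh7 hepatoma cells carrying a hepatitis C replication reporter with no stimulus; test concentration not given here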
# [3] = P. aeruginosa biofilm formation inhibitors, primary screen, PAO1 strain, BacTiter-Glo luminescence, LB-PBS (AID 1144); details: 12 h, higher = more signal
# [4] = CREB reporter modulators without forskolin, primary screen, cell-based, PC12, CRE-LacZ reporter, unstimulated (AID 1145); details: no forskolin, luminescence, 4.5 h, higher = more signal, called active from +8 up or from −8 down
# [5] = CREB reporter modulators under forskolin, primary screen, cell-based, PC12, CRE-LacZ reporter, forskolin-stimulated (AID 1146); details: luminescence, 4.5 h, higher = more signal, called active from +8 up or from −8 down;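 further: PC12 cells with 6xCRE LacZ reporter stimulated by forskolin 10 µM; beta-galactosidase reporter signal reflecting CREB driven transcription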
# [6] = biological target: Streptavidin (Streptomyces avidinii) (UniProt P22629); test: streptavidin binders on small-molecule microarray, primary screen, artefact control for SMM compound annotation, biophysical, 635/667 nm fluorescence (AID 1147); details: streptavidin binding, higher = more signal;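 further: signal reflects streptavidin binding to arrayed compounds as a control protein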
# [7] = small-molecule binders of probe aInhba, primary screen, biochemical, small-molecule microarray, 635/667 nm fluorescence (AID 1148); details: higher = more signal;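 further: score merges 667nm spot fluorescence with signal-to-noise for antibody binding to printed compounds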
# Torsin-1A (Homo sapiens) [8] = biological target: Torsin-1A (Homo sapiens) (UniProt O14656); test: torsin A binders from cell lysate, primary screen, small-molecule microarray, wild-type, 635/667 nm (AID 1149); details: COS7 hTOR1A-WT lysate, 635 nm fluorescence, higher = more signal
# Torsin-1A (Homo sapiens) [9] = biological target: Torsin-1A (Homo sapiens) (UniProt O14656); test: small-molecule binders of mutant TOR1A in lysate, primary screen, cell lysate, small-molecule microarray, COS7 lysate, 635/667 nm fluorescence (AID 1150); details: COS7 hTOR1A mutant lysate, 635 nm fluorescence, higher = more signal;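 further: score pools 667 nm emission and signal to noise measuring lysate protein binding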
# [10] = tested on: Sonic hedgehog protein (Shh); test: small-molecule binders of Shh protein, primary screen, biochemical, small-molecule microarray, 635/667 nm fluorescence (AID 1151); details: small-molecule microarray binding, 635 nm fluorescence; higher = more signal;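 further: Shh protein binding to compounds spotted on small-molecule microarray slides; score combines spot fluorescence intensity with signal-to-noise across triplicate slides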
# Chain of Torsin-1A (Homo sapiens) (O14656 whole entry, looked up): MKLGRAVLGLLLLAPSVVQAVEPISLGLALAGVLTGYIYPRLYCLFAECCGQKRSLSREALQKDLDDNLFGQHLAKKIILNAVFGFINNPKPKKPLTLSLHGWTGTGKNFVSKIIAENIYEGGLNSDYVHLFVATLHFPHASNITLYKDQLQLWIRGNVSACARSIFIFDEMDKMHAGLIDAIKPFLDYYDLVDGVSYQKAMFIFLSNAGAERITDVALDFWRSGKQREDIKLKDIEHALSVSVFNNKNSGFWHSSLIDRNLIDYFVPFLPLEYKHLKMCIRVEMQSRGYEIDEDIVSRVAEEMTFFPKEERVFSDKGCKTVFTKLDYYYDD
# Chain of Streptavidin (Streptomyces avidinii) (P22629 whole entry, looked up): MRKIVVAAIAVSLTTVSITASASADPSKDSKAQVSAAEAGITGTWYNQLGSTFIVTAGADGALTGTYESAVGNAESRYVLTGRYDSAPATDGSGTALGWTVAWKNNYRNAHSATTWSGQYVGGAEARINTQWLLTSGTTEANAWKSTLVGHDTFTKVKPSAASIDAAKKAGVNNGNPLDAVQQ
Structure (SMILES),composite z-score [1],z-score [2],z-score [3],z-score [4],z-score [5],composite z-score [6],composite z-score [7],composite z-score (Torsin-1A (Homo sapiens) [8]),composite z-score (Torsin-1A (Homo sapiens) [9]),composite z-score [10]
COCCOC(=O)N1C(=O)[C@@]2(c3cc(C#Cc4ccc(OC)cc4)ccc31)[C@H](c1ccc(O)cc1)N1[C@H](c3ccccc3)[C@H](c3ccccc3)OC(=O)[C@H]1[C@@H]2C(N)=O,0.586,-2.75 (inactive),-0.97 (inactive),-0.752 (inactive),-0.94 (inactive),0.417,-0.0947,0.187,0.825,1.44
COCCCNC(=O)[C@@]1(CCS(=O)(=O)c2ccccc2)N=C(c2ccc(OCCCO)cc2)O[C@H]1c1ccccc1,0.68,-1.7 (inactive),-0.701 (inactive),0.951 (inactive),0.353 (inactive),0.188,0.38,1.45,2.73,-0.766
COCCNC(=O)OCC1CCCC2(CC(OC(=O)NCCc3ccc(F)cc3)CC(CCC(=O)N[C@@H](C)C(=O)OC)O2)O1 (stereo not given in full),0.156,-0.126 (inactive),0.252 (inactive),0.374 (inactive),-0.448 (inactive),0.753,-0.128,0.267,-0.0343,1.09
CC(C)=CCCC(C)=CCON=C1[C@H]2CCn3c(=O)n(C)c(=O)n3[C@H]2[C@H](O)[C@@H]2O[C@H]12,0.287,0.583 (inactive),1.13 (inactive),0.519 (inactive),-0.0697 (inactive),0.203,-0.12,1.15,0.898,1.98
CC(C)NC(=O)[C@@]1(C)c2ccccc2C(=O)N(Cc2cc(F)cc(C(F)(F)F)c2)[C@H]1c1ccc(CO)cc1,0.646,-0.527 (inactive),-0.699 (inactive),0.648 (inactive),-0.237 (inactive),0.0926,0.2,0.411,0.916,0.903
CN1C(=O)[C@@]2(CCC(=O)OC(C)(C)C)N=C(c3ccc(OCCCO)cc3)O[C@H]2c2ccccc21,0.0942,-4.68 (inactive),-1.73 (inactive),0.652 (inactive),-1.92 (inactive),-0.235,0.0649,-0.132,0.43,1.5
CCOC(=O)[C@H](Cc1ccccc1)NC(=O)CCC1CC(OC(=O)NCc2ccc3c(c2)OCO3)CC2(CCCC(COC(=O)NCc3cccc(C(F)(F)F)c3)O2)O1 (stereo not given in full),-0.0271,-2.72 (inactive),-0.518 (inactive),-0.618 (inactive),-0.0205 (inactive),0.0284,0.0448,0.0337,0.134,1.17
CCc1cccc(NC(=O)O[C@H]2[C@H](OC(=O)Nc3ccc4c(c3)OCO4)[C@@H](OC(=O)Nc3ccc4c(c3)OCO4)[C@@H](OC)O[C@@H]2CO)c1,0.546,-3.35 (inactive),-1.21 (inactive),0.101 (inactive),-0.684 (inactive),1.28,0.0073,1.14,0.731,1.76
COc1ccccc1CN1C(=O)c2ccccc2[C@@]2(Cc3ccccc3N(C(C)C)C2=O)[C@@H]1c1ccc(CO)cc1,-0.458,-1.84 (inactive),-0.205 (inactive),-0.179 (inactive),-0.335 (inactive),-0.213,-0.0695,-1.25,0.373,-0.147
CCOC(=O)CCN1C(=O)[C@H]2[C@H]3[C@H](O)[C@H](O)CC(=NNC(=O)OCc4ccc(OC)cc4)[C@@H]3CC[C@H]2C1=O,-0.109,-0.284 (inactive),0.5 (inactive),0.957 (inactive),-0.254 (inactive),0.922,-0.195,-0.0239,0.0335,0.741
COC(=O)CC1OC1[C@H](C)[C@@H](OC)C(C)C (stereo not given in full),-0.0087,-0.229 (inactive),-0.183 (inactive),1.47 (inactive),-0.213 (inactive),-0.329,-0.0963,0.436,0.0299,0.813
Cc1cc2c(nc1C)CCCN2CC(O)CN1CCN(C)CC1 (stereo not given),-0.168,-1.28 (inactive),0.816 (inactive),-0.613 (inactive),-0.91 (inactive),0.549,0.198,0.679,0.528,0.672
COC(=O)C1=C(C)[C@@H](O)[C@@H](C)[C@H](c2c(OC)c(OC)c(C)c(OC)c2OC)O1,0.0023,-0.0219 (inactive),0.148 (inactive),2.18 (inactive),0.0745 (inactive),0.479,-0.218,0.14,0.553,0.535
C#CCCCON=C1C[C@@H](O)[C@@H](O)[C@@H]2[C@@H]3C(=O)N(CCC(=O)OCC)C(=O)[C@@H]3CC[C@@H]12,0.109,0.402 (inactive),-0.262 (inactive),1.15 (inactive),-0.0962 (inactive),0.842,0.027,-0.343,0.612,-0.948
[N-]=[N+]=NCc1ccccc1[C@@H]1OC(c2ccc(OCCCO)cc2)=N[C@]1(Cc1ccccc1)C(=O)N1CCOCC1,0.599,-3.55 (inactive),0.369 (inactive),-0.0017 (inactive),0.531 (inactive),1.66,0.618,3.2,3.32,0.0283
